# Shown are actives, neighbours in structure and some others; about 17% of the full set was active somewhere.
# DT40 TDP1 CPT: growth inhibition of DT40 Tdp1-/-;hTDP1 cells with camptothecin (screen for TDP1 inhibitors); AID 686979; 12% of 420,000 active; Potency, µM (titrated, usually from 46.2 µM), without a hit: at the highest dose activity change, negative = growth inhibition, hits mostly inhibitors; chicken DT40 Tdp1-/-;hTDP1 cells + 20 nM CPT, ATP luminescence, 48 h; note: % is set by controls: 0 for no effect and ±100 for the full control effect; nearly all actives have a fitted effect of over 55% in size
#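 Chicken DT40 Tdp1-/- cells stably complemented with human TDP1 were seeded at 400 cells/well in medium containing 20 nM camptothecin, exposed to pin-transferred compounds, and grown at 37 °C for at least 48 hr. Viability was read as ATP luminescence.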
# ClpP mod: qHTS Assay for Activators of ClpP; AID 651965, 2013; Potency, µM (top dose mostly 57.5 µM), inactives show at the top dose activity change, negative = active; ATP-dependent Clp protease proteolytic subunit (Bacillus subtilis (strain 168)), P80244; purified B. subtilis ClpP, FRET peptide cleavage, 20 min; 1.9% of 340,000 active; active = well fitted falling curve with a large enough effect; inconclusive = small, poorly fitted or top-dose-only effect; inactive = no such curve, though single readings can be large or run the other way; note: the source files actives as falling curves though it sought activators and does not explain the sign; nearly all actives have a fitted effect of over 65% in size
#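 Purified B. subtilis ClpP, 10 microg/mL final in Tris/HCl pH8 with KCl, BSA, glycerol and Tween-20, cleaved an Abz/nitrotyrosine-quenched decapeptide. Fluorescence (ex 320, em 430) was read at 0 and 20 min at room temperature. Delta was normalized to 5.8 microM ADEP and DMSO/no-enzyme controls.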
# TDP1 inh: blocks human tyrosyl-DNA phosphodiesterase 1; Q9NUW8; recombinant TDP1, AlphaScreen DNA substrate cleavage; Potency, µM (highest dose often 130 µM), inactives show at the top dose activity change, negative = inhibition, actives largely listed as inhibitors; 0.28% of 350,000 active; note: % is set by controls: 0 for no effect and ±100 for the full control effect; nearly all actives have a fitted effect of over 40% in size
# Target sequence (Q9NUW8 whole entry, looked up): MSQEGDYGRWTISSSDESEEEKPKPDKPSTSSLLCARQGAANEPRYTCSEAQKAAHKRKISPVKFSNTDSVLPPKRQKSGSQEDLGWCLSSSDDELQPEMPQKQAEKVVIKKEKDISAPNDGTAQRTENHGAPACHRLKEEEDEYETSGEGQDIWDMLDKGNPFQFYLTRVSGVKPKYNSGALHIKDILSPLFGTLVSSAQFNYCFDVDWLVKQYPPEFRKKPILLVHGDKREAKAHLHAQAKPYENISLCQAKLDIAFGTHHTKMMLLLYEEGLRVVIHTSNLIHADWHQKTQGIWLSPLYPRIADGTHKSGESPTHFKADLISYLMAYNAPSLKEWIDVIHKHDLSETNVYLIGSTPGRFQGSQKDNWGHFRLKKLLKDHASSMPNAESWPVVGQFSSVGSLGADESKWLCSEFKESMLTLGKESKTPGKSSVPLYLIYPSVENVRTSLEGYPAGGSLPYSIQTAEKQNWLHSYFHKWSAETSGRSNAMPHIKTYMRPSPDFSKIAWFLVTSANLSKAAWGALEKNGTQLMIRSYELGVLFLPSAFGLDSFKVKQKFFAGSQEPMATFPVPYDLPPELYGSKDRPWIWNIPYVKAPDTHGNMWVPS
#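 Enzyme-compound mixtures sat 15 min at room temperature, followed by a 5 min reaction with 15 nM final substrate and 10 min with AlphaScreen beads. Recombinant human Tdp1 was used at 1 nM final.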
# TDP1 cell noCPT: qHTS for Inhibitors of human tyrosyl-DNA phosphodiesterase 1 (TDP1): qHTS in cells in absence of CPT; DT40 Tdp1-/- hTDP1 cells, no CPT, ATP luminescence, 48 h; Potency, µM (titrated, usually from 46.2 µM), for inactives: at the top dose activity change, negative = growth inhibition, usual class: inhibitors; 15% of 420,000 active; note: % is set by controls: 0 for no effect and ±100 for the full control effect; nearly all actives have a fitted effect of over 55% in size
#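 Growth kinetics read by CellTiter-Glo luminescence after ≥48 hr at 37 °C. Cells: DT40 Tdp1-/- stably carrying human TDP1, 400 per well, compound exposure in the absence of CPT (DMSO vehicle).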
# Numbers without * were called inactive; ? = inconclusive; . = no result given; [ ] = dose if it differs, or a comment. Unless noted, calls come from the whole dose curve; as a rule, active = well fitted curve in the direction sought with a large enough effect; inconclusive = small, poorly fitted or top-dose-only effect, or another doubt; inactive = no such curve, though single readings can be large; an effect the other way counts as inactive or inconclusive. Potency is the fitted concentration of half-maximal effect.
SMILES,DT40 TDP1 CPT,ClpP mod,TDP1 inh,TDP1 cell noCPT
COC(=O)[C@@]12C[C@@H](CC(=O)NCCC(C)C)C(=O)N(Cc3cccc4ccccc34)C1=CCC(C)(C)C2,?,1.5%,.,20.6µM*
COc1ccc(Cc2nnc(SCC(=O)N3CCN(c4ccccc4)CC3)o2)cc1,23.1µM*,0.2%,2.2%,23.1µM*
COc1ccc(S(=O)(=O)Nc2ccc3c(c2)C(=O)N([C@H](C)CO)C[C@H](C)[C@@H](CN(C)S(=O)(=O)c2cn(C)cn2)OCCCC[C@H](C)O3)cc1,-15.1%,-1.0%,.,?
COc1ccc(/C=N/N2CCOCC2)cc1Cn1cc([N+](=O)[O-])cn1,6.1%,-1.1%,2.8%,-3.3%
Cc1ccc(S(=O)(=O)Nc2cccc(C(=O)NC3CCN(Cc4ccccc4)CC3)c2)cc1F,?,-3.8%,4.6%,16.4µM*
CCN1C=C(C(=O)OC)C(c2cccc(C)c2)C(C(=O)OC)=C1,-25.2%,6.31µM*,-2.0%,?
O=C(NCC(c1cccnc1)N1CCN(c2ccccc2F)CC1)c1cccc(Cl)c1 (configuration not stated),20.6µM*,-1.3%,5.1%,16.4µM*
Cc1cccc(-c2nc(C)c(CCNC(=O)C(=O)Nc3cccc(Cl)c3C)s2)c1,.,-0.9%,1.1%,.
Cn1c(=O)n(-c2ccc(F)c(Cl)c2)c(=O)c2sc3ccccc3c21,-26.1%,3.7%,-1.3%,-25.2%
O=C(CCS(=O)(=O)c1cccc2nonc12)Nc1cccc(F)c1,11.3%,0.8%,5.9%,-19.9%
O=C1C(Cc2ccccc2)Nc2ncnc(N3CCOCC3)c2N1Cc1ccc(Br)cc1 (configuration not stated),?,-2.3%,.,?
Cc1ccc2occ(CN3CCOc4ccc(C(C)(O)COc5ccccc5)cc4C3)c(=O)c2c1 (configuration not stated),3.6%[9.04 µM],.,.,?
O=C(NCc1cccs1)C(=O)NCC(c1ccco1)N1CCN(c2ccc(F)cc2)CC1 (configuration not stated),?,.,7.2%,23.1µM*
Cc1ccccc1NC(=O)C[n+]1cc(-c2ccccc2)n2c1CCC2,9.4%,-1.2%,3.6%,-5.4%
C=C1CCC2[C@](C)(CO[C@@H]3O[C@H](CO)[C@@H](O)[C@H](O)[C@H]3O)CCC[C@@]2(C)[C@@H]1CCC1=CCOC1=O (some centres not stated),-14.1%,-0.4%,.,?
O=C(c1ccco1)n1nc(-c2cccnc2)nc1NCc1ccco1,?,.,3.4%,23.1µM*
Cc1ccc(C)c(NC(=O)CSc2nc3ccccc3nc2N2CCOCC2)c1,-15.4%,5.2%,0.0%,-25.3%
C=C1C=C(C(F)F)n2ncc(C(=O)NCCc3ccc(Cl)cc3)c2N1,12.6µM*,-0.5%,.,?

# Bioassay records deposited in PubChem BioAssay by National Center for Advancing Translational Sciences (NCATS).
